Out of some 360,000 compounds screened, about 8,200 (2.3%) were called active. For the sample, actives were picked, then their nearest neighbours and some compounds at random. Unmarked numbers belong to inactive results. No stated cut-off is given here; in the data, active means inhibition above about 27%; inactive means the rest.

In this assay the target is Fructose-bisphosphate aldolase (Mycobacterium tuberculosis (strain ATCC 25618 / H37Rv)) (UniProt P9WQA3). The assay is described as follows: Mtb FBA enzyme inhibitors, primary screen, biochemical, fluorescence, strain H37Rv (AID 588726).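 Further: 0% = vehicle and 100% = reference inhibitor.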 The note with it: purified M. tuberculosis FBA, fluorescence read-out, at 1 µM, stronger effect = higher value.
Chain of Fructose-bisphosphate aldolase (Mycobacterium tuberculosis (strain ATCC 25618 / H37Rv)) (P9WQA3 whole entry, looked up): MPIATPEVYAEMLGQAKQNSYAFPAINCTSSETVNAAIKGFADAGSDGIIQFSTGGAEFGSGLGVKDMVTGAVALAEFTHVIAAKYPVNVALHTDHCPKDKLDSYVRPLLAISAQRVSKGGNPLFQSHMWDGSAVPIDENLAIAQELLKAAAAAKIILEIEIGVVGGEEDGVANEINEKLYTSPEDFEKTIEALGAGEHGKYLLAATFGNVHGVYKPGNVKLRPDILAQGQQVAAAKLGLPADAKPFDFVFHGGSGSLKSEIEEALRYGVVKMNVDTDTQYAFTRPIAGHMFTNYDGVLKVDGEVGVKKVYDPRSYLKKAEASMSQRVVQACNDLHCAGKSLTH
For `COc1ccc(NC(=S)NCC2CCN(c3ccc(OC)cc3)C2)cc1` (centres undefined), the inhibition (usually the relative decrease from the control value, in per cent) was -3.11%.

Regarding `O=C1c2ccccc2C(c2nc3ccccc3[nH]2)N1c1ccccc1` (centres undefined), the inhibition was 0.93%.

With `CC[C@@H](C)[C@H](NC(=O)CCc1c(C)c2cc3c4c(oc3c(C)c2oc1=O)CCCC4)C(=O)O`, the inhibition is 27.5% (active).

In the case of `O=C(NC1CCN(Cc2ccccc2)CC1)c1ccc(Oc2cc(Cl)cc(Cl)c2)o1`, the inhibition is 1.42%.

Take `O=C(NC1CCCCC1)c1ccc2c(=O)n(CC3CCCO3)c(=O)[nH]c2c1` (centres undefined): the inhibition was -9.09%.

`CC(C)CN1CCNC(=O)C1CC(=O)N(C)CC1CCOCC1` (centres undefined): the inhibition is 91.2% (active).

As for `Clc1ccc(C=NC23CN4CN(CN(C4)C2)C3)cc1`, the inhibition is 1.62%.

In the case of `O=C1CC2(CCN(C(=O)COc3ccc(F)cc3)CC2)Oc2ccccc21`, the inhibition was 6.06%.

As for `O=C(COC(=O)c1ncc(Cl)c(Cl)c1Cl)NCc1ccccc1`, the inhibition is 3.15%.

In the case of `CCOc1c2ccc(C(=O)NC3CCCc4ccccc43)cc2nn1CC` (centres undefined), the inhibition was 42.8% (active).

In the case of `COC(=O)c1cccnc1NC(=S)NC(C)C`, the inhibition was -6.99%.

On to `Cc1nnc(NC2=NCCCCC2)o1`, for which the inhibition was 2.72%.

For the compound `CC(=O)NC(CC(=O)Nc1nccs1)c1ccccc1` (centres undefined), the inhibition was 6.36%.

Take `Cc1cc(C)cc(NC(=O)CCN2C(=O)c3ccccc3C2=O)c1`: the inhibition was 0.74%.

Take `COc1ccccc1N(C)S(=O)(=O)c1ccc(C(=O)N2CCC(C(N)=O)CC2)cc1`: the inhibition is 2.31%.

Consider `COC(=O)C1=NNC2(c3ccc(C)cc3)C(=O)N(c3cccc(C)c3C)C(=O)C12` (centres undefined), for which the inhibition was -2.73%.

`Cc1cccc(-c2cnc(C(O)c3ccc4ccccc4c3)[nH]2)c1` (centres undefined): the inhibition was -1.57%.

As to `O=C(CC1SC(N2CCCC2)=NC1=O)Nc1ccc(C(=O)NCCc2ccc(F)cc2)cc1` (centres undefined), the inhibition was -0.1%.

Turning to `COc1ccc2nc(N3CCN(C(=O)c4ccc([N+](=O)[O-])o4)CC3)sc2c1`, the inhibition was -2.42%.

For the compound `COc1cccc(C2CC(c3cccs3)=NN2C(=O)CSC2=NCCS2)c1OC` (centres undefined), the inhibition was 6.98%.

In the case of `COCCCn1c(CCC(=O)O)ccc1-c1ccc(F)cc1`, the inhibition was 50.6% (active).

Regarding `Cc1ccc(C2=NN(C)c3nc4ccccc4n3C2)cc1`, the inhibition is 13.4%.

Turning to `O=C(O)CSc1ccc(S(=O)(=O)N2CCCC2)cn1`, the inhibition is -0.83%.

As for `COc1ccccc1NC(=O)C(CC(=O)O)Cc1cc(C)cc(C)c1` (centres undefined), the inhibition was -0.4%.

Regarding `CCc1c(C)nc2c(OC)cccc2c1Cl`, the inhibition was 6.78%.

With `COc1cccc(CN2CCN(Cc3ccc4cccc(F)c4n3)CC2CCO)c1` (centres undefined), the inhibition is 2.17%.

`O=c1[nH]c(CN2CCOCC2)nc2scc(-c3ccccc3)c12`: the inhibition was -0.65%.

Turning to `CNc1nccc(-c2ccc(Cl)cc2)c1C#N`, the inhibition is 30.5% (active).

On to `O=C(CSc1nnc(-c2ccccc2O)o1)NC1CCCCC1`, for which the inhibition is 0.67%.

Consider `CCN(CC)c1ccc(NC(=O)C2CCC(CNc3c(N4CCCC4)c(=O)c3=O)CC2)c(C)c1` (centres undefined), for which the inhibition was -0.83%.

Regarding `COc1ccc(NC(=O)/C(N=Nc2cccc(S(=O)(=O)Nc3ccc(SC(F)F)cc3)c2)=C(\C)O)cc1`, the inhibition was -0.31%.

For `Cc1cc(C)nc(SCc2cn3c(C)cc(C)nc3n2)n1`, the inhibition was 78.2% (active).

Take `COc1ccc(C(=O)NC2CCN(C(=O)Nc3ccc(F)cc3)CC2)cc1`: the inhibition is -0.69%.

Turning to `CCc1nn(CCCC(=O)NCc2ccc(C)cc2)c(=O)c2cc3occc3n12`, the inhibition was -0.41%.

With `CC(=O)N1C(=O)C2(Nc3ccccc3N2)c2ccccc21`, the inhibition was 6.98%.

In the case of `COc1cc(CO)ccc1OCC(=O)Nc1cccc2ccccc12`, the inhibition was -1.87%.

`COc1ccc2c(c1)N(C)/C(=C1/SC(=S)N(NC(C)=O)C1=O)S2`: the inhibition was -4.56%.

Consider `CCC(C)(C(=O)NC1CCCC1)N(C(=O)CNC(C)=O)c1ccc(C)cc1` (centres undefined), for which the inhibition was 1.41%.

For `CN(C(=O)C1CCOC1)c1nnc(-c2cccnc2)s1` (centres undefined), the inhibition is -7.08%.

Consider `COc1cc(OC)c(C(=O)OC(C)C(=O)Nc2cc(C(F)(F)F)ccc2Cl)cc1OC` (centres undefined), for which the inhibition was -1.34%.

Regarding `CCOC(=O)c1c(C)[nH]c(C(=O)NCCN2CCOCC2)c1C`, the inhibition is 1.62%.

`CCCc1cc(=O)oc2c(C)c(OCC(=O)Nc3ccccn3)ccc12`: the inhibition is 14.2%.

Consider `Cc1cc(NCc2ccco2)n2c(nc3ccccc32)c1C#N`, for which the inhibition is 162% (active).

Consider `Cc1ccc(C2CC(c3cccc(NS(C)(=O)=O)c3)=NN2S(C)(=O)=O)cc1` (centres undefined), for which the inhibition was -2.56%.

As to `Cc1ccc2c(NC(=O)C3CC3)cccc2n1`, the inhibition is 3.11%.

For `Cc1ccc(Cn2cc(C(=O)NN)c(=O)c3ccc(F)cc32)cc1`, the inhibition was -0.43%.

Regarding `COCCNc1nc(-n2nc(C)cc2C)nc2sc3c(c12)CCCC3`, the inhibition was 35.2% (active).

On to `CNC(=O)c1nnn(-c2ccccc2)c1C(=O)NC`, for which the inhibition was 3.79%.

As for `CCOc1ccc(Nc2nc(Cc3nnc(SCC(=O)c4ccc(C)cc4)o3)cs2)cc1`, the inhibition was -1.31%.

With `O=C1CC2(CCCCC2)Oc2ccc(OCC(=O)N3CCOCC3)cc21`, the inhibition was 49.5% (active).

As to `C=CCNC(=O)C1CC2c3ccccc3C1c1ccccc12` (centres undefined), the inhibition was -1.94%.

Turning to `COc1ccc([C@H]2N[C@]3(CCCN(Cc4ccco4)C3=O)[C@H]3C(=O)N(C)C(=O)[C@@H]23)cc1`, the inhibition is -1.27%.

In the case of `COc1ccc2c(c1)CCc1c(C(=O)N3CCCC3)noc1-2`, the inhibition is 0.6%.

As for `CC1(C)CC2CC(C)(CN2c2ncnc3ccc(Br)cc23)C1` (centres undefined), the inhibition is 6.02%.

With `Cc1ccc(C2=NN(C(=O)CSc3nc(N)cc(N)n3)C(c3ccco3)C2)cc1` (centres undefined), the inhibition is 0.79%.

As for `Cc1ccc(S(=O)Cc2ccc(C(=O)N3CCN(C4CCCCC4)CC3)o2)cc1` (centres undefined), the inhibition is 1.16%.

In the case of `COc1ccccc1CN1CCNC(=O)C1CC(=O)N(C)CC1CCOCC1` (centres undefined), the inhibition is 0.79%.

As to `COc1ccccc1CCNC(=O)C1CCN(C(=O)/C=C/c2ccccc2)CC1`, the inhibition is 81.2% (active).

On to `O=C(COC(=O)CCCN1C(=O)c2cccc3cccc(c23)C1=O)NC1CCS(=O)(=O)C1` (centres undefined), for which the inhibition was 45.1% (active).

The values above are taken from PubChem BioAssay AID588726 (The Scripps Research Institute Molecular Screening Center, 2011).
